Screening results deposited in PubChem by National Center for Advancing Translational Sciences (NCATS).
Eya2 inh – Eya2 (human) phosphatase inhibition | O00167 | recombinant Eya2, OMFP fluorescence dephosphorylation (OMFP is methylfluorescein phosphate) | 330,000 tested, 0.006% active | Potency, µM (series often up to 76.9 µM), for inactives: at the top dose activity, negative = inhibition, most hits filed as inhibitors | AID 488837; note: % is set by controls: 0 for no effect and ±100 for the full control effect
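Eya2 (0.2 uM) preincubated 10 min at ambient with compound, then OMFP substrate added at 50 uM; 10 min reaction in 50 mM HEPES pH 7.5, 50 mM NaCl, 5 uM MgCl2, 0.05% BSA, 1 mM DTT. Fluorescence read at Ex 485/Em 525 nm.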
USP2a inh – inhibitors of human ubiquitin-specific protease USP2a; O75604; USP2 core, Ub-CHOP2 coupled fluorogenic reporter, 485/531; Potency, µM (titrated, usually from 38.3 µM), for inactives: at the highest dose activity change, negative = inhibition, actives largely listed as inhibitors; 330,000 tested, 0.01% active;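 note: plate controls were DMSO wells for no effect and full inhibition by NEM control for full effect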
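USP2 core (10nM final) preincubated 30min RT with compound in 20mM Tris-HCl pH 8.0, 2mM CaCl2, 2mM beta-mercaptoethanol, 0.05% CHAPS; 25nM Ub-CHOP2 plus 25nM reporter substrate added, fluorescence (Ex485/Em531) read after 60min.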
PTAP TSG101 blk – blocks PTAP/TSG101 interaction to inhibit HIV-1 budding | Fluorescence polarization, FITC-PTAP peptide / Tsg101 binding | Potency, µM (doses to about 115 µM), for the others: top-dose activity change, negative = inhibition, hits mostly inhibitors | 340,000 tested, under 10 active | AID 493005; active = well fitted inhibition curve with a large enough effect in the main read-out, with a control signal flat, not every such curve was filed as active; inconclusive = small, poorly fitted or top-dose-only effect, or effect the other way, or a change in a side signal; inactive = no such curve, though single readings can be large or run the other way; note: % of control where 0% means no effect
Target sequence (Q99816 whole entry, looked up): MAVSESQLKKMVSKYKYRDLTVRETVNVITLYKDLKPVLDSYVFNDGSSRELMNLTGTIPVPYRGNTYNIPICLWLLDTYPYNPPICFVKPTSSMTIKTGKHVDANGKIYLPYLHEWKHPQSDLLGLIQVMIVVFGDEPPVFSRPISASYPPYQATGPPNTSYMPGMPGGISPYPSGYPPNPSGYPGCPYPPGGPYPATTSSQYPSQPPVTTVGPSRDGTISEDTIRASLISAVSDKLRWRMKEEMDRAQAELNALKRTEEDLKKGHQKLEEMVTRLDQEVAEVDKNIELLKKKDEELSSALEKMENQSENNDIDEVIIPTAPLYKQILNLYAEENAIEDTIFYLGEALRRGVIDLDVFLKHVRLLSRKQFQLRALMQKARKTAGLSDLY
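FP read-out: FITC-PTAP peptide, 50 nM final, binding Tsg101 binding domain, 10 uM final; 20 min, r.t.; 10 mM HEPES pH 7.5, 0.15 M NaCl, 0.01% Tween 20, 3 mM EDTA, 0.1 mM TCEP.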
ALOX12 inh – inhibitors of human 12S-lipoxygenase ALOX12; purified 12hLO, xylenol orange hydroperoxide absorbance; Potency, µM (top dose mostly 108 µM), for the others: top-dose activity change, negative = inhibition, hits mostly inhibitors; 580,000 tested, 1.1% active; AID 1671190; note: % is set by controls: 0 for no effect and ±100 for the full control effect
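Purified human 12hLO (150 nM final) in 25 mM Hepes, 0.01% Triton X-100, pH 7.0 was preincubated 15 min at room temperature with compound. Then 40 uM arachidonic acid was added, 30 min. Hydroperoxide was read by Fe-XO absorbance ratio 573/405 nm.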
* marks the source's active call; other numbers are inactive results; ? = inconclusive; / = not tested or not shown; ! = not active in a repeat; [ ] = remark or other dose. Hits are enriched below; roughly 1.1% of the tested compounds scored in any of these assays. Unless noted, calls come from the whole dose curve; as a rule, active = well fitted curve in the direction sought with a large enough effect; inconclusive = small, poorly fitted or top-dose-only effect, or another doubt; inactive = no such curve, though single readings can be large; an effect the other way counts as inactive or inconclusive. Potency is the fitted concentration of half-maximal effect.

SMILES	Eya2 inh	USP2a inh	PTAP TSG101 blk	ALOX12 inh
COCC1CN(Cc2cccc(C(F)(F)F)c2)CC12CCNCC2 (stereo unspecified)	/	/	/	8%
CCN(CC)c1ccc(/C=C2/SC(=O)N(C(C)C)C2=O)o1	13%	10%	?	45µM*
COc1ccc(CN2Cc3[nH]cnc3C[C@H]2C(=O)NC2CCCCC2)c2ccccc12	/	/	/	-2%[176 µM]
COc1ccc(-c2cc(C[C@H]3CNCC[C@H]3CC(=O)Nc3ccccc3)no2)cc1	/	/	/	6%[176 µM]
CC12CCC(C/C1=N\NC(=O)c1ccccc1)C2(C)C (stereo unspecified)	/	/	/	-7%
CC(C)COc1ccc(S(=O)(=O)NNC(=O)c2cc3ccccc3o2)cc1	0%	4%	-9%	22µM*
CC1=C([N+](=O)[O-])C(c2ccc(O)c(O)c2)NC(=O)N1 (stereo unspecified)	8%	-1%	1%	28µM*
COc1ccc(CCNC(=S)NCc2ccc(Cl)c(Cl)c2)cc1OC	3%	-1%	-2%	45µM*
CCCc1ccc(C(C)NC(=S)NC2CCCCC2)cc1 (stereo unspecified)	-2%	4%	0%	35µM*
Cc1ccsc1C(=O)N1CCC2(CC1)NC(=O)N(c1ccccc1)N2	/	/	/	7.1µM*
C/C(=N\NC(=S)Nc1c(C)cccc1C)c1ccc(OC(F)F)cc1	0%	0%	-1%	35µM*
Cc1c(C#N)c(O)[nH]c(=O)c1N=Nc1ccc(Cl)c(C(=O)O)c1	7%	2%	-3%	?
CCn1c(/C=C/c2ccc(O)c(O)c2)nc2ccccc2c1=O	-4%	-6%	-3%	14µM*
COc1cccc(C(=O)NCC(O)c2ccc(C)cc2)c1 (stereo unspecified)	/	/	/	5%
Fc1ccc(-c2csc(=S)[nH]2)cc1	17%	0%	0%	7.9µM*!
COc1cc([N+](=O)[O-])cc(/C=C2/SC(=S)N(Cc3ccccc3)C2=O)c1O	11%	-16%	-5%	16µM*
O=c1cc(CN2CCN(CCO)CC2)c2cc(Cl)c(O)cc2o1	/	/	/	-8%
O=C(CSc1ccc([N+](=O)[O-])cc1)Nc1cccc(S(=O)(=O)Nc2ccccc2F)c1	5%	3%	1%	40µM*
O=Cc1cccn1-c1ccc(Br)cc1Br	/	/	/	-10%
CC(C(=O)Nc1cc(Cl)cc(Cl)c1)N1CCN(c2ccc(O)cc2)CC1 (stereo unspecified)	/	/	/	20µM*
COc1ccc(CNc2ccnc(-c3cccc(C#N)c3)n2)c(OC)c1	/	/	/	-28%
Cc1ccc(-c2cc(N3CCC(CNC(=O)c4ccc5nc[nH]c5c4)CC3)n[nH]2)cc1	/	/	/	17%
Cn1ncc(S(=O)(=O)Cc2ccccc2)c(Cl)c1=O	2%	0%	-4%	14µM*
CC(C)OC(=O)c1ccccc1	/	/	/	14%[176 µM]
Cc1cccc(C)c1-n1nnnc1SC(C(=O)N1CCOCC1)c1ccccc1 (stereo unspecified)	/	/	/	0%
SMILES	Eya2 inh	USP2a inh	PTAP TSG101 blk	ALOX12 inh
CC(C)c1ccc(S(=O)(=O)N2CCN(C(=O)c3cncn3-c3ccc(F)cc3)CC2)cc1	/	/	/	29%
COc1cccc(-c2cccc(CN3CCCC(C)(NC(C)=O)C3)c2)c1 (stereo unspecified)	/	/	/	-50%[176 µM]
COc1ccc2cc(CN(Cc3cccnc3)S(=O)(=O)c3ccccc3)c(=O)[nH]c2c1	9%	2%	-3%	45µM*
COc1ccc(OCc2n[nH]c(=S)n2-c2ccc(C)cc2)cc1	3%	0%	-3%	?
CC(C)=CCc1c(O)ccc2c1OC(c1ccc(O)c(O)c1)CC2=O (stereo unspecified)	-12%	4%	1%	28µM*
O=C(CCNC(=O)c1ccc(Cl)cc1)Nc1ccc(Cl)cc1F	-2%	-1%	-1%	-7%
COc1ccccc1C1NC(=S)NC2=C1CCc1ccccc12 (stereo unspecified)	/	/	/	28µM*
NCCc1ccc(O)c(O)c1	-2%	-2%	-2%	2.8µM*!
CSc1ccc(-c2nc3c(C)cccn3c2Nc2ccc3c(c2)OCCO3)cc1	/	/	/	1.4µM*
O=C(CCc1ncc(-c2ccc(F)cc2)o1)NCCc1ccccc1	/	/	/	0%
CN1CCN(c2ccc3c(c2)C2CC3CCN2C(=O)OCc2ccccc2)CC1 (stereo unspecified)	/	/	-2%	?
O=c1c2c(-c3ccccc3)n3ncnc3nc2ccn1CCc1cccs1	/	/	/	22%
O=C(NC1CCCc2c1[nH]c1ccccc21)c1n[nH]c2c1CCCC2 (stereo unspecified)	/	/	/	22µM*
CC(C)c1ccccc1NC(=O)c1ccccc1NC(=O)C1CCCCC1	-5%	-1%	-4%	-5%
O=C1N[C@H](CC(=O)N2CCN(c3ccc(C(F)(F)F)cn3)CC2)C(=O)Nc2ccccc21	/	/	/	-2%
C=CCNc1nc(-c2ccc(S(=O)(=O)N3CCCCCC3)cc2)cs1	/	/	/	-3%
S=C(Nc1ccc(Nc2ccccc2)cc1)Nc1ccccn1	4%	-1%	0%	5.6µM*
O=C(NC(=S)NCc1ccccc1Cl)c1cccs1	-9%	-1%	-1%	16µM*
O=c1[nH]c(-c2ccc(Cl)cc2)cs1	6%	-1%	-5%	-16%
COc1cc(/C=C/C(=O)c2cccc(O)c2)cc(Cl)c1O	/	/	/	25µM*
O=C(NC1CC1)c1cc(-c2ccccc2F)cc2c1OCCN2Cc1cccnc1	/	/	/	-1%[176 µM]
COC(=O)COc1cccc(NC(=O)c2ccc(C)cc2)c1	-8%	1%	-2%	?
CC(C)(C)OC(=O)N1CC(Nc2cccc(C(F)(F)F)c2)C1	/	/	/	0%[6.33 µM]
COCCn1c(COc2ccc(C(C)(C)c3ccccc3)cc2)n[nH]c1=S	/	/	/	16µM*
Cc1nc(SCC(=O)Nc2ccccc2)oc1C	/	/	/	12%
SMILES	Eya2 inh	USP2a inh	PTAP TSG101 blk	ALOX12 inh
Clc1cccc(Cc2c(-c3ccco3)nc3ccc(Cl)cn23)c1	/	/	/	22µM*
CCC(C)c1ccc(C(C)NC(=S)NCc2ccc(F)cc2)cc1 (stereo unspecified)	-16%	-2%	-7%	40µM*
COCCn1ccc2ccc(C(=O)NC3CCCc4c3[nH]c3ccccc43)cc21 (stereo unspecified)	/	/	/	40µM*
COc1ccc(CNc2ncc(-c3ccccc3)n2C)cc1	2%	-1%	-11%	?
Cc1noc([C@@H](C)NC(=O)Nc2ccc(Cl)cc2)c1C(=O)O	/	/	/	20µM*
O=C(Cn1cccc1-c1nc(-c2ccc3c(c2)OCO3)no1)Nc1cccc(Cl)c1	/	/	/	-2%
CCCC(=O)NNc1cc(=O)c2c(=O)n(C)c(=O)n(C)c2[nH]1	-30%	1%	-6%	16µM*
CCOC(=O)CSC1=Nc2ccccc2C2=NC(CC(=O)NCc3cccs3)C(=O)N12 (stereo unspecified)	-5%	-3%	-2%	?
Cc1n[nH]c(C)c1/C=C/C(=O)c1ccc(F)c(F)c1	/	/	/	45%
